# Experimental data from PubChem BioAssay (NCATS).
# Inconclusive results are not listed. Entries that show only a call come without a potency. The source made the active and inactive calls. Calls come from the whole dose curve; as a rule, active = well fitted cell-killing curve with a large enough effect; inconclusive = small, poorly fitted or top-dose-only effect, or effect the other way; inactive = no such curve, though single readings can be large or run the other way.
# Experiment: Quantitative High-Throughput drug screen in 47 multiple myeloma cell lines against the NCATS MIPE library collection: OPM2_DSMZ cell viability assay (AID 1919872); note: nearly all actives have a fitted effect of over 30% in size
# Details: OPM2 myeloma viability, CellTiter-Glo ATP luminescence, 48 h; series mostly up to 45.8 µM
# Outline: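 Luminescent ATP measurement with CellTiter-Glo gives viability, scaled between DMSO-only wells (100%) and media-only wells (0%). Cells, 500 per well, faced library compounds for 48 hours at 37C.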
# Potency is the fitted concentration of half-maximal effect.
row,SMILES,Potency
1,CCCC(CCC)C(=O)O,inactive
2,Cc1cn[nH]c1,4.18 µM (active)
3,N#CC[C@H](C1CCCC1)n1cc(-c2ncnc3[nH]ccc23)cn1,inactive
4,COc1ccc(C2=N[C@H](c3ccc(Cl)cc3)[C@H](c3ccc(Cl)cc3)N2C(=O)N2CCNC(=O)C2)c(OC(C)C)c1,inactive
5,CCOc1cc(C=C2C(=O)N(c3ccccc3)N=C2C)cc(Cl)c1OCC(=O)OC,inactive
6,CC(c1cc2ccccc2s1)N(O)C(N)=O (stereo not drawn),inactive
7,CCOC(=O)C1=C[C@]2(CC)CCCN3CCc4c(n1c1ccccc41)[C@@H]32,26.4 µM (active)
8,CCN(c1ccccc1)c1cc(NC)[n+](C)c(C)n1,inactive
9,COc1ccc(-c2c(-c3ccc(O)cc3O)n[nH]c2C)cc1,inactive
10,NCCc1ccc(O)c(O)c1,13.2 µM (active)
11,COc1ccc(-c2ccc3c(N4CCOCC4)nc(N4C[C@@H](C)O[C@@H](C)C4)nc3n2)cc1CO,1.18 µM (active)
12,O=c1n(CCCN2CCN(c3cccc(Cl)c3)CC2)nc2ccccn12,inactive
13,O=C(C=Cc1ccc(/C=C/C(=O)Nc2ccc(C3=NCCN3)cc2)cc1)Nc1ccc(C2=NCCN2)cc1,0.662 µM (active)
14,OC(CN1CCC(Cc2ccc(F)cc2)CC1)c1ccc(Cl)cc1 (stereo not drawn),inactive
15,Oc1ccc(C2CNCCc3c2cc(O)c(O)c3Cl)cc1 (stereo not drawn),inactive
16,COc1ccc([C@@H]2CC(=O)c3c(O)cc(O[C@@H]4O[C@H](CO[C@@H]5O[C@@H](C)[C@H](O)[C@@H](O)[C@@H]5O)[C@@H](O)[C@H](O)[C@@H]4O)cc3O2)cc1O,inactive
17,CCOc1ccc(Cc2cc([C@@H]3O[C@H](CO)[C@@H](O)[C@H](O)[C@@H]3O)ccc2Cl)cc1,inactive

row,SMILES,Potency
1,N[C@@H]1CONC1=O,inactive
2,COc1cc2nccc(Oc3ccc(NC(=O)NC4CC4)c(Cl)c3)c2cc1C(N)=O,13.2 µM (active)
3,Cc1[nH]c(=O)c(C#N)cc1-c1ccncc1,inactive
4,Nc1nccc(-c2ccc3noc(-c4ccc(Cl)cc4)c3c2)n1,inactive
5,CCCc1nc2c(C)cc(-c3nc4ccccc4n3C)cc2n1Cc1ccc(-c2ccccc2C(=O)O)cc1,inactive
6,COc1ccc(CC2=NN3C([C@@H](CCc4ccccc4)[C@@H](C)O)=NC(C)C3C(=O)N2)cc1OC (stereo partly drawn),inactive
7,NC(=O)C1CCCc2c1[nH]c1ccc(Cl)cc21 (stereo not drawn),inactive
8,Nc1nc2[nH]cc(CCc3ccc(C(=O)N[C@@H](CCC(=O)O)C(=O)O)cc3)c2c(=O)[nH]1,inactive
9,Nc1nc2c(ncn2COCCO)c(=O)[nH]1,inactive
10,CCN(CC)CCCC(C)Nc1nc(C)cc(Nc2ccc3nc(C)cc(N)c3c2)n1 (stereo not drawn),inactive
11,Cc1ccccc1C(OCCN(C)C)c1ccccc1 (stereo not drawn),inactive
12,Cc1cnc(NC(=O)C2=C(O)c3ccccc3S(=O)(=O)N2C)s1,inactive
13,CCCn1c(=O)c2[nH]c(C34CC5CC3C[C@@H](C5)C4)nc2n(CCC)c1=O,inactive
14,CC(=O)Oc1ccccc1C(=O)O,inactive
15,Cc1cc2c(C(C)C)c(O)c(O)c(C=O)c2c(O)c1-c1c(C)cc2c(C(C)C)c(O)c(O)c(C=O)c2c1O,18.7 µM (active)
16,COc1cc2c(cc1OC)CN(CCc1ccc(NC(=O)c3cccc4c(=O)c5cccc(OC)c5[nH]c34)cc1)CC2,inactive
